Shown are actives, neighbours in structure and some others; about 4.2% of the full set was active somewhere.
CCHF vOTU inh = blocks the CCHF virus ovarian tumor domain protease | CCHFV vOTU protease, Pep-AMC fluorescence | inhibition, % at 11.5 µM | hit rate 0.55% among 370,000; in the data active = inhibition above about 30%; also: 0% = vehicle wells with enzyme and 100% = no enzyme wells
GDH-TPI counter-1 = counter-screen for M. tuberculosis FBA inhibitors: GDH-TPI coupled enzymes | GDH-TPI coupled enzyme counterscreen, NADH absorbance | inhibition, % at 4.8 µM | hit rate 1.2% among 360,000 | AID 588335; in the data active = inhibition above about 30%;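 also: 0% = DMSO wells and 100% = wells lacking the enzyme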
Mtb FBA inh = Mtb fructose-bisphosphate aldolase inhibition; inhibition, % at 1 µM; purified M. tuberculosis FBA, fluorescence read-out; AID 588726; P9WQA3; hit rate 2.3% among 360,000;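 also: 0% = vehicle and 100% = reference inhibitor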
RecA splice inh = Mtb RecA intein splicing inhibition; inhibition, % (test concentration not listed); cell-free RecA intein splicing, fluorescence; AID 2221; hit rate 0.75% among 290,000; P9WHJ3; in the data active = inhibition above about 30%;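 also: 0% = vehicle wells and 100% = reference inhibitor control wells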
Target sequence (P9WHJ3 whole entry, looked up, canonical isoform): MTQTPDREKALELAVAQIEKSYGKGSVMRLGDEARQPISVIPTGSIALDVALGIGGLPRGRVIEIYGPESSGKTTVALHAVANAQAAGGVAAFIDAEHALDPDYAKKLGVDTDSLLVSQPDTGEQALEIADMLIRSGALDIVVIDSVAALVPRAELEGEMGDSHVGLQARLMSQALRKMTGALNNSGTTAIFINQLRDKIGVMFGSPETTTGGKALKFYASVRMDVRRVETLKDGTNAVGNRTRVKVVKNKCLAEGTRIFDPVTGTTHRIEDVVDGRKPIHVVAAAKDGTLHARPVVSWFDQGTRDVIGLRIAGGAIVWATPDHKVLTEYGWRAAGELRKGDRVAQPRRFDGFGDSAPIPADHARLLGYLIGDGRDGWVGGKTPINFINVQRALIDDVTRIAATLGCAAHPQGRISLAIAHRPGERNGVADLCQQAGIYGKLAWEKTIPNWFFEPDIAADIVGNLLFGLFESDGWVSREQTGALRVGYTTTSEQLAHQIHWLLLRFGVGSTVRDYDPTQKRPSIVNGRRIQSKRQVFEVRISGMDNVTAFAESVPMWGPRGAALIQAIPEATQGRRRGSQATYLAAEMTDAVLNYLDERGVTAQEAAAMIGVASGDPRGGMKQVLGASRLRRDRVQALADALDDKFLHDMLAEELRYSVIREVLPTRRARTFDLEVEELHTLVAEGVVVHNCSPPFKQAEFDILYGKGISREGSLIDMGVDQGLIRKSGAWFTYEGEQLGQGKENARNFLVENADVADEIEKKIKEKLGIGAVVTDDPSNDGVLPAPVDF
Mtb FBA inh conf = confirmation of M. tuberculosis fructose-bisphosphate aldolase inhibitors; hit rate 78% among 5,600; inhibition, % at 1 µM; purified M. tuberculosis FBA, fluorescence read-out; shares compounds with Mtb FBA inh;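 also: 0% = vehicle wells and 100% = reference inhibitor wells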
GDH-TPI counter-2 = GDH-TPI inhibition counter-screen for FBA inhibitors; shares compounds with Mtb FBA inh; GDH-TPI coupled enzyme counterscreen, fluorescence; inhibition, % at 1 µM; hit rate 81% among 5,600; AID 652141; in the data active = inhibition above about 10%
GDH-TPI DR = counter-screen for M. tuberculosis FBA inhibitors: GDH-TPI dose response; shares compounds with Mtb FBA inh; hit rate 79% among 170; GDH-TPI coupled enzyme assay, fluorescence, artifact counterscreen; IC50, µM; call rule not given here
The depositor's hits bear a star. Rule as the data show it, unless noted: active = inhibition above about 27%; inactive = the rest.

What do the screens show for `Cc1c(O)ccc2c(CN3CCN(CCO)CC3)cc(=O)oc12`?
CCHF vOTU inh: -133; GDH-TPI counter-1: 14; Mtb FBA inh: 74*; RecA splice inh: -309; Mtb FBA inh conf: 69*; GDH-TPI counter-2: 63*

What do the screens show for `COc1cccc(NC(=O)C2(C)CCN2CCc2ccccc2)c1` (centres undefined)?
CCHF vOTU inh: 2; GDH-TPI counter-1: 9; Mtb FBA inh: -3

How did CCOc1cccc2cc(C(=O)NCc3ccccc3)c(=N)oc12 do in these assays?
GDH-TPI counter-1: 1; Mtb FBA inh: 2; RecA splice inh: -1

How did COc1ccccc1CCNC(=O)C(=O)c1cn(CC(=O)N2CCOCC2)c2ccccc12 do in these assays?
CCHF vOTU inh: 15; GDH-TPI counter-1: 3; Mtb FBA inh: 80*; RecA splice inh: -1; Mtb FBA inh conf: 104*; GDH-TPI counter-2: 85*

How did C=CCn1c(=N)c(C#N)cc2c(=O)n3ccccc3nc21 do in these assays?
CCHF vOTU inh: -49; GDH-TPI counter-1: 2; Mtb FBA inh: 51*; RecA splice inh: inactive; Mtb FBA inh conf: 128*; GDH-TPI counter-2: 111*

Results for Fc1cccc(F)c1/C=N/Nc1ccccn1 ?
CCHF vOTU inh: 10; GDH-TPI counter-1: 14; Mtb FBA inh: 0

Results for CCC1CCCCN1Cc1c(O)ccc2c(=O)c(-c3ccccc3)coc12 (centres undefined) ?
CCHF vOTU inh: -69; GDH-TPI counter-1: 21; Mtb FBA inh: 54*; RecA splice inh: 0; Mtb FBA inh conf: 41*; GDH-TPI counter-2: 32*

Results for O=C(Nc1ccc(Cl)cn1)c1cc2c(s1)-c1ccccc1OC2 ?
CCHF vOTU inh: -23; GDH-TPI counter-1: 11; Mtb FBA inh: 47*; RecA splice inh: -30; Mtb FBA inh conf: 26; GDH-TPI counter-2: 20*

Results for CN(CCCn1ccc(NC(=O)OCc2ccccc2)nc1=O)CCc1ccccn1 ?
CCHF vOTU inh: 8; GDH-TPI counter-1: 7; Mtb FBA inh: -1

What do the screens show for `CCCc1cc(=O)oc2cc(C)cc(OCC(=O)N3C[C@H]4C[C@@H](C3)c3cccc(=O)n3C4)c12`?
CCHF vOTU inh: -16; GDH-TPI counter-1: 10; Mtb FBA inh: 42*; Mtb FBA inh conf: 167*; GDH-TPI counter-2: 127*

What do the screens show for `O=C(c1cc(COc2cccc3cnccc23)on1)N1CCCC(CCCO)C1` (centres undefined)?
CCHF vOTU inh: -19; GDH-TPI counter-1: 4; Mtb FBA inh: 30*; RecA splice inh: 4; Mtb FBA inh conf: 192*; GDH-TPI counter-2: 132*

Results for O=S(=O)(Nc1nc2c(s1)CCCC2)c1ccc(F)cc1 ?
CCHF vOTU inh: -4; GDH-TPI counter-1: -7; Mtb FBA inh: 1; RecA splice inh: 1

How did Cc1ccccc1CC1(CO)CCCN(C(=O)CCCN2CCCCC2=O)C1 (centres undefined) do in these assays?
CCHF vOTU inh: -4; GDH-TPI counter-1: 3; Mtb FBA inh: 29*; RecA splice inh: 2; Mtb FBA inh conf: 24; GDH-TPI counter-2: 23*

How did COc1ccc(NC(=O)CN(C)CC(=O)Nc2ccc(Cl)c(S(=O)(=O)N(C)C)c2)cc1 do in these assays?
CCHF vOTU inh: 4; GDH-TPI counter-1: -8; Mtb FBA inh: 4; RecA splice inh: 1

Results for COc1ccc(-c2cc(CNC(C)=O)on2)cc1 ?
CCHF vOTU inh: 10; GDH-TPI counter-1: -2; Mtb FBA inh: -5; RecA splice inh: 1

Results for CC1(C(=O)NS(=O)(=O)c2ccc(Cl)cc2)CCN1C(=O)Cc1cccs1 (centres undefined) ?
CCHF vOTU inh: -1; GDH-TPI counter-1: -6; Mtb FBA inh: 3

What do the screens show for `CCN(C(=O)c1cc2c(=O)n3ccccc3nc2s1)C1CCCCC1`?
CCHF vOTU inh: -59; GDH-TPI counter-1: 7; Mtb FBA inh: 72*; RecA splice inh: -38; Mtb FBA inh conf: 56*; GDH-TPI counter-2: 32*

Results for CC1(c2ccc3ccccc3c2)NC(=O)N(CC(=O)N2CCN(Cc3ccccc3)CC2)C1=O (centres undefined) ?
GDH-TPI counter-1: -1; Mtb FBA inh: 4

Results for CC(=O)NNc1nc(-c2ccccc2)c2cc(Cl)ccc2n1 ?
CCHF vOTU inh: -12; GDH-TPI counter-1: 7; Mtb FBA inh: -1

Results for COCC(=O)Nc1nc2n(n1)C(c1ccccc1)CC(c1ccc(OC)cc1)N2 (centres undefined) ?
CCHF vOTU inh: -89; GDH-TPI counter-1: 6; Mtb FBA inh: 54*; RecA splice inh: -150; Mtb FBA inh conf: 50*; GDH-TPI counter-2: 31*

How did COc1ccc(C)cc1NC(=O)c1cnc2scc(C)n2c1=O do in these assays?
CCHF vOTU inh: 5; GDH-TPI counter-1: 16; Mtb FBA inh: 4

Results for CCOC(=O)CSC1=NC(=O)/C(=C/c2ccc(OC)cc2)S1 ?
GDH-TPI counter-1: 18; Mtb FBA inh: -3; RecA splice inh: 13

What do the screens show for `CN(C)Cc1c(O)ccc2c(=O)c(-c3ccc(Cl)cc3)coc12`?
CCHF vOTU inh: -43; GDH-TPI counter-1: 21; Mtb FBA inh: 46*; Mtb FBA inh conf: 43*; GDH-TPI counter-2: 30*

How did C[C@H]1CN([C@@H](C)CO)C(=O)c2cc(Br)cnc2O[C@H]1CN(C)Cc1ccccc1C(=O)O do in these assays?
CCHF vOTU inh: 8; GDH-TPI counter-1: -4; Mtb FBA inh: -2

What do the screens show for `COc1ccccc1-c1nc(C#N)c(N2CC(C)CC(C)C2)o1` (centres undefined)?
CCHF vOTU inh: -14; GDH-TPI counter-1: 3; Mtb FBA inh: 23; RecA splice inh: 2

What do the screens show for `C=CCNc1sc(C(=O)c2ccc(C)cc2)c(N)c1C#N`?
CCHF vOTU inh: 17; GDH-TPI counter-1: 14; Mtb FBA inh: 3; RecA splice inh: -1

How did CC(=O)OC(C(=O)NCc1ccc2c(c1)OCO2)c1ccccc1Cl (centres undefined) do in these assays?
CCHF vOTU inh: 7; GDH-TPI counter-1: 4; Mtb FBA inh: 105*; RecA splice inh: 0; Mtb FBA inh conf: 120*; GDH-TPI counter-2: 92*

Results for Cc1cc(Nc2c(C)n(C)n(-c3ccccc3)c2=O)n2c(nc3ccccc32)c1C#N ?
CCHF vOTU inh: 16; GDH-TPI counter-1: -3; Mtb FBA inh: 0; RecA splice inh: -2

Results for CCC1(C)Cc2[nH]c(=O)c(C#N)cc2CO1 (centres undefined) ?
CCHF vOTU inh: -38; GDH-TPI counter-1: 7; Mtb FBA inh: 69*; RecA splice inh: 0; Mtb FBA inh conf: 2; GDH-TPI counter-2: -1

How did CCOCCCN(Cc1ccco1)C(=O)c1cc2c(=O)[nH]c3ccc(C)cc3c2s1 do in these assays?
CCHF vOTU inh: 11; GDH-TPI counter-1: 21; Mtb FBA inh: 32*; RecA splice inh: 1; Mtb FBA inh conf: 8; GDH-TPI counter-2: -4
